High-throughput results: PubChem, National Center for Advancing Translational Sciences (NCATS)
ATXN viability – Viability Counterscreen for Primary qHTS for Inhibitors of ATXN expression; S2 cells (HEK-293 line with an ATXN2-luciferase reporter) viability, CellTiter-Fluor protease fluorescence, 24 h; Potency, µM (doses to about 56.7 µM), hits mostly cytotoxic; actives 0.49% (n = 400,000); AID 651635, 2014; also: nearly all actives have a fitted effect of over 40% in size
TGFb SMAD3 inh – qHTS for Inhibitors of TGF-b | Potency, µM (doses to about 46.1 µM), for inactives: top-dose activity, negative = inhibition, most hits filed as inhibitors | HepG2 CAGA-GFP TGF-b/SMAD3 reporter, GFP fluorescence, 18 h; TGF-beta stimulated, 500 pg/mL final | actives 1.2% (n = 410,000); also: % is scaled to controls: 0 for no effect and ±100 for the full control effect; nearly all actives have a fitted effect of over 65% in size
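Inhibition was scored as loss of TGF-beta-induced (500 pg/mL final, 18 hours, 37 degrees C) GFP in HEPG2 cells carrying a CAGA-GFP reporter, in DMEM with 1% FBS. Well GFP was summed per cell; Activity was normalised to unstimulated and stimulated DMSO wells, then concentration-response fitting.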
HepG2 viability – qHTS for Inhibitors of TGF-b: Cytotox Counterscreen | HepG2 CAGA-GFP viability, ATP luminescence, 18 h | actives 0.76% (n = 410,000) | Potency, µM (doses to about 46.1 µM), without a hit: at the highest dose activity change, negative = cytotoxicity, most hits filed as cytotoxic
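HepG2 CAGA-GFP cells (1000/well, DMEM with 1% FBS) received compound, then TGF-beta at 500 pg/mL final, and were incubated 18 hours at 37 degrees C. Viability was read by CellTiter-Glo luminescence. Media-only wells were set as complete cell-killing and DMSO as no toxicity.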
VP16 counter – VP16 counterscreen qHTS for inhibitors of ROR gamma transcriptional activity | Drosophila S2 Gal4-VP16 UAS-luciferase, luminescence, 20 h | Potency, µM (top dose mostly 53.6 µM), without a hit: top-dose activity, negative = inhibition, actives largely listed as inhibitors | actives 3.5% (n = 310,000) | AID 2546, 2010;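 also: Gal4-VP16 expression switched on by copper sulfate through the metallothionein promoter; % is scaled to controls: 0 for no effect and ±100 for the full control effect; nearly all actives have a fitted effect of over 50% in size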
ATXN2 expr inh – Primary qHTS for Inhibitors of ATXN expression | HEK-293 ATXN2-luciferase reporter, luminescence, 24 h | Potency, µM (titrated, usually from 57 µM), inactives show at the top dose activity change, negative = inhibition, usual class: inhibitors | actives 0.72% (n = 360,000) | AID 1745845, 2022; also: % is scaled to controls: 0 for no effect and ±100 for the full control effect; nearly all actives have a fitted effect of over 55% in size
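qHTS (up to 57 uM final) was run with 24 h compound exposure of reporter cells at 37 °C. Each well was multiplexed: SteadyGlo luminescence measured ATXN2-luciferase expression after a fluorogenic Gly-Phe-AFC viability readout (25 uM final).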
RORg inh – qHTS for inhibitors of ROR gamma transcriptional activity; actives 5.4% (n = 310,000); Nuclear receptor ROR-gamma (Mus musculus), P51450; Potency, µM (series often up to 53.6 µM), without a hit: at the highest dose activity change, negative = inhibition, hits mostly inhibitors; Drosophila S2 Gal4-RORgamma UAS-luciferase reporter, 20 h; also: % is scaled to controls: 0 for no effect and ±100 for the full control effect; nearly all actives have a fitted effect of over 60% in size
Target sequence (P51450 whole entry, looked up, the tested form may be a part): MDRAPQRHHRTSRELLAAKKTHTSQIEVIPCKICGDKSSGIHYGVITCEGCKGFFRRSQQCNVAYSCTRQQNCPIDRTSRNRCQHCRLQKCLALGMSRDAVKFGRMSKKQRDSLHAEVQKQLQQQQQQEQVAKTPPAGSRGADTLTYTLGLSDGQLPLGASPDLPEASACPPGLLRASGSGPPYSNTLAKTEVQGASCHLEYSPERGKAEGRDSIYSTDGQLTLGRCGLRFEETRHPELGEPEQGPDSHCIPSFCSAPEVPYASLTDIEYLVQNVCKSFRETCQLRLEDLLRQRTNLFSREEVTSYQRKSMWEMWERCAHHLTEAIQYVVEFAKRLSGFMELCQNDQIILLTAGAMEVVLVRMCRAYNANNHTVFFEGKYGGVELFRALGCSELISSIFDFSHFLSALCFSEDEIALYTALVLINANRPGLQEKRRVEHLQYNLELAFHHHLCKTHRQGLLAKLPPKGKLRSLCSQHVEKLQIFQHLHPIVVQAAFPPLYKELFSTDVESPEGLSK
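Drosophila Schneider cells stably carrying a metallothionein-driven Gal4 DBD–ROR gamma fusion and a UAS-Photinus luciferase reporter were exposed to compound for 1 hr, then induced with copper sulfate (700 uM final) for 20 hr at ambient temperature before luminescence reading.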
* hit, by the source's call; ! = not active in a repeat; [ ] = another dose, or the depositor's remark. An excerpt weighted towards active compounds, which were near 6.3% of everything screened. Calls follow the shape of the dose curve; as a rule, active = well fitted curve in the direction sought with a large enough effect; inconclusive = small, poorly fitted or top-dose-only effect, or another doubt; inactive = no such curve, though single readings can be large; an effect the other way counts as inactive or inconclusive. Potency is read from the fitted curve at half-maximal effect.

Screening Cc1ccc(OC(=O)c2oc3ccc(F)cc3c2C)c(C)c1 returned ATXN viability 18µM*, TGFb SMAD3 inh -5%, HepG2 viability 6%, VP16 counter -14%, ATXN2 expr inh inconclusive and RORg inh 21%.
For Cc1ccsc1/C=N/NC(=O)c1cccnc1 the results were ATXN viability inactive, TGFb SMAD3 inh 7%, HepG2 viability 2%, VP16 counter 13µM*, ATXN2 expr inh 17% and RORg inh inconclusive.
For CCN(CC)CCNC(=O)Cn1nc(C)c2c(C)n(-c3ccccc3)nc2c1=O the results were ATXN viability inactive, TGFb SMAD3 inh 17%, HepG2 viability 6% and ATXN2 expr inh 7%.
`O=C(/C=C/c1ccco1)NC(=S)Nc1cc(C(F)(F)F)ccc1N1CCOCC1` gave ATXN viability inactive, TGFb SMAD3 inh -2%, HepG2 viability -27%, VP16 counter inconclusive, ATXN2 expr inh -26% and RORg inh 6.3µM*.
CCOC(=O)c1sc(NC(=O)c2sccc2C)cc1C was read as ATXN viability inactive, TGFb SMAD3 inh 2%, HepG2 viability 14µM*, VP16 counter -5%, ATXN2 expr inh 90% and RORg inh inconclusive.
`O=C(C=Cc1cccc(S(=O)(=O)Nc2ccccc2)c1)NO` gave ATXN2 expr inh 89%[116 µM].
O=C(N/N=C/c1sc(N2CCOCC2)nc1-c1ccccc1)c1ccc(O)cc1 was read as TGFb SMAD3 inh 4%, HepG2 viability 18%, VP16 counter -3%, ATXN2 expr inh -18%[11.3 µM] and RORg inh 5%.
`COc1cc(OC)c(C(=O)/C=C/c2ccccc2)c(O)c1O` gave ATXN viability inconclusive, TGFb SMAD3 inh -3%, HepG2 viability -27%, VP16 counter 10µM*, ATXN2 expr inh -19% and RORg inh inconclusive.
Screening Cc1ccc(NC(=S)N(CCN(C)C)Cc2cccs2)c(C)c1 returned ATXN viability inactive, TGFb SMAD3 inh -2%, HepG2 viability -1%, VP16 counter -6% and RORg inh inconclusive.
For CC1CCC(C(C)C)C(OC(=O)Cn2c(-c3ccc(Br)cc3)[n+](C)c3ccccc32)C1 (stereo not drawn) the results were ATXN viability inconclusive, TGFb SMAD3 inh 13µM*, HepG2 viability 25µM*!, VP16 counter inconclusive, ATXN2 expr inh inconclusive and RORg inh inconclusive.
`CCn1c(C)nc2cc(S(=O)(=O)C(F)(F)C(F)C(F)(F)F)ccc21` (stereo not drawn) gave ATXN viability inactive, TGFb SMAD3 inh inconclusive, HepG2 viability -32%, VP16 counter 4µM*, ATXN2 expr inh -8% and RORg inh -25%.
Screening CCOC(=O)c1cnc(-n2nc(C)cc2C)nc1Nc1ccc(C)cc1 returned ATXN viability inconclusive, TGFb SMAD3 inh 2%, HepG2 viability 4%, VP16 counter 0.79µM*, ATXN2 expr inh 1% and RORg inh 0.56µM*.
CCCCN(CCCC)c1ccc(Cn2ccc3ccccc32)cc1 was read as TGFb SMAD3 inh 18µM* and HepG2 viability -72%.
For Fc1ccc(NC(=S)NCc2ccccn2)cc1 the results were ATXN viability inactive, TGFb SMAD3 inh 0%, HepG2 viability -3%, VP16 counter inconclusive, ATXN2 expr inh 7% and RORg inh 10µM*.
For Cc1ccccc1NC(=S)NCCSc1ccc(Cl)cc1 the results were ATXN viability inactive, TGFb SMAD3 inh 0%, HepG2 viability -6%, VP16 counter inconclusive, ATXN2 expr inh -18% and RORg inh 2.2µM*.
O=C1C(=O)c2ccccc2C(O)=C1CCCCl was read as TGFb SMAD3 inh 2.5µM*, HepG2 viability 2µM*, VP16 counter inconclusive, ATXN2 expr inh 25µM* and RORg inh inconclusive.
For O=c1[nH]c(=O)c2ncn(C3OC(CO)C(O)C3O)c2[nH]1 (stereo not drawn) the results were TGFb SMAD3 inh 20% and HepG2 viability 6%.
For CSCC[C@H](NC(=O)[C@H](CC(C)C)NC(=O)[C@@H]1CCCN1C(=O)[C@H](Cc1ccccc1)NC(=O)[C@H](Cc1ccccc1)NC(=O)[C@@H]1CCC(=O)N1)C(N)=O the results were VP16 counter -7% and RORg inh -7%.
For CCCn1c(-c2cccs2)nc2ccccc21 the results were ATXN viability inactive, TGFb SMAD3 inh 2%, HepG2 viability -26%, VP16 counter 18µM*, ATXN2 expr inh 6% and RORg inh 4.5µM*.
`O=C(NC(=S)Nc1ccc(NC(=O)c2cccs2)cc1)c1ccco1` gave ATXN viability inconclusive, TGFb SMAD3 inh inconclusive, HepG2 viability -18%, VP16 counter inconclusive, ATXN2 expr inh 2% and RORg inh inconclusive.
Screening S=C(NCc1ccncc1)Nc1ccc(Cl)cc1Cl returned ATXN viability inactive, TGFb SMAD3 inh 0%, HepG2 viability -7%, VP16 counter -19%, ATXN2 expr inh -17% and RORg inh 8%.
Screening CCOc1ccc(C(=O)Nc2nc3ccccc3[nH]2)cc1OCC returned ATXN viability inactive, TGFb SMAD3 inh inconclusive, HepG2 viability -29%, VP16 counter 16µM*, ATXN2 expr inh -30% and RORg inh 1.4µM*.
For C[C@H](CO)N1C[C@H](C)[C@@H](CN(C)C(=O)Nc2ccc(C(F)(F)F)cc2)Oc2c(NC(=O)NC3CCCCC3)cccc2C1=O the results were ATXN viability 28µM*, TGFb SMAD3 inh inconclusive, HepG2 viability -32% and ATXN2 expr inh inconclusive.
For CCOc1ccc(C(=O)NC(=S)NCc2cccnc2)cc1 the results were ATXN viability inactive, TGFb SMAD3 inh inconclusive, HepG2 viability 1%, VP16 counter -22%, ATXN2 expr inh -3% and RORg inh inconclusive.
